Inhibition data for seven compounds are collected here from ChEMBL document CHEMBL1961873, “Compounds: GSK PKIS; Assays: Nanosyn kinase panel” (2012).

For assay [1], the target named is Serine/threonine-protein kinase MRCK alpha (Homo sapiens) (UniProt Q5VT25). The conditions noted are these: at 0.1 µM.
Assay [2] has the same target. Conditions: at 1 µM.
The target in assay [3] is Serine/threonine-protein kinase MRCK beta (Homo sapiens) (UniProt Q9Y5S2). The conditions noted are these: at 0.1 µM.
Assay [4] has the same target. Conditions: at 1 µM.
The target of assay [5] is Ribosomal protein S6 kinase alpha-5 (Homo sapiens) (UniProt O75582). The conditions noted are these: at 0.1 µM.
Sequence of Ribosomal protein S6 kinase alpha-5 (Homo sapiens) (O75582 whole entry, looked up): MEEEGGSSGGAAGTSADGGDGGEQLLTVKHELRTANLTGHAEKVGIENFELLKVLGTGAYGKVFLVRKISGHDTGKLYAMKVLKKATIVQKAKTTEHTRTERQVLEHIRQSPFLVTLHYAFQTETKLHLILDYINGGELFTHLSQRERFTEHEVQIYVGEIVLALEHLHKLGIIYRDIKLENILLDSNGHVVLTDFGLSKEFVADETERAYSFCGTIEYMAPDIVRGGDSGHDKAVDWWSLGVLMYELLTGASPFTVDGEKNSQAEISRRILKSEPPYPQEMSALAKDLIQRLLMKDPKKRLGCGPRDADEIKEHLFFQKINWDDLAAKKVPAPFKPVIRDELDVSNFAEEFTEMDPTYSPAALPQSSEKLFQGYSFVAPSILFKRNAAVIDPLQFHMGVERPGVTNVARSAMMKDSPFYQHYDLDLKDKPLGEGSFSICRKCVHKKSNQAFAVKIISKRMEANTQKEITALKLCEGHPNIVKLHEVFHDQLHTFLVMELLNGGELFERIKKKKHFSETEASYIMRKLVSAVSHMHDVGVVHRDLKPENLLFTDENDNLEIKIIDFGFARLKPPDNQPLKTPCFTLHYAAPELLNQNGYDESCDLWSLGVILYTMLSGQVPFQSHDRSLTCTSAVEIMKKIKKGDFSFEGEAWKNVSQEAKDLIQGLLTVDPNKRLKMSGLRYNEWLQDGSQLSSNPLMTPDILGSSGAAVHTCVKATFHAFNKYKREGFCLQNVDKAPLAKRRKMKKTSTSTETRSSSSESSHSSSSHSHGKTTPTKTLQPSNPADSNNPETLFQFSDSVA
For assay [6] the target is unchanged. Conditions: at 1 µM.
Assay [7] deals with Ribosomal protein S6 kinase alpha-4 (Homo sapiens) (UniProt O75676). Conditions: at 0.1 µM.
For assay [8] the target is unchanged. The conditions noted are these: at 1 µM.
For assay [9], the target named is Ribosomal protein S6 kinase beta-1 (Homo sapiens) (UniProt P23443). The conditions noted are these: at 0.1 µM.
Sequence of Ribosomal protein S6 kinase beta-1 (Homo sapiens) (P23443 whole entry, looked up): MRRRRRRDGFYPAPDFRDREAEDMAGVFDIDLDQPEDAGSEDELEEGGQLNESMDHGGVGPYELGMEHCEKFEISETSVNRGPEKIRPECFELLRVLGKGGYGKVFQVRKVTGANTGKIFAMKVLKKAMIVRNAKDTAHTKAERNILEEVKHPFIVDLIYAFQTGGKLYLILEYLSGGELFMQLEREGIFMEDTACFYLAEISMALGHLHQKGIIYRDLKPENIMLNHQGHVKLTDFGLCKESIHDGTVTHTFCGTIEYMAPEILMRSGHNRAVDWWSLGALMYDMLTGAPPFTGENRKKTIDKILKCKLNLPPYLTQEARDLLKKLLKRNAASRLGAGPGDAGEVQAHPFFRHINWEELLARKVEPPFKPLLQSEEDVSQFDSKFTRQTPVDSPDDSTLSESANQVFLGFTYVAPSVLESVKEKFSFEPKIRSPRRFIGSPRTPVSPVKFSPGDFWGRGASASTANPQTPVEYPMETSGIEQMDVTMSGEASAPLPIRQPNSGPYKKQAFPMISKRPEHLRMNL
Assay [10] shares this target. The conditions noted are these: at 1 µM.
In assay [11] the target is T1, 3-phosphoinositide-dependent protein kinase 1 (Homo sapiens) (UniProt O15530).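 Note: values are mean inhibition of PDK1.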
T1 sequence (whole entry): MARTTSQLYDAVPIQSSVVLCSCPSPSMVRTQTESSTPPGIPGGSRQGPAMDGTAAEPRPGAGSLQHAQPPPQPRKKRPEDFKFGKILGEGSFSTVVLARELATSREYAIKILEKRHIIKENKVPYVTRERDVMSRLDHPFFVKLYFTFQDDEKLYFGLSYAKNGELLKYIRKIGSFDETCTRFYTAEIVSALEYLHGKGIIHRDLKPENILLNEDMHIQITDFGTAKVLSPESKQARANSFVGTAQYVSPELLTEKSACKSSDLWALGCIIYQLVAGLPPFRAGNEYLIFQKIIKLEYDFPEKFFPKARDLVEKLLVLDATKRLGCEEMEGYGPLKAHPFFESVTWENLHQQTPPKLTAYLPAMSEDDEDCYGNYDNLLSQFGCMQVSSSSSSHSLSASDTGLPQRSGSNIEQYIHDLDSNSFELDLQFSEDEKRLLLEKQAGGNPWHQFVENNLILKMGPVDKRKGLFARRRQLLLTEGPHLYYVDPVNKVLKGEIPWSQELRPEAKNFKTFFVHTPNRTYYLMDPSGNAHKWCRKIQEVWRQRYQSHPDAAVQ
The conditions noted are these: at 0.1 µM.

In assay [12] the target is cAMP-dependent protein kinase catalytic subunit alpha (Homo sapiens) (UniProt P17612). Conditions: at 0.1 µM.
Assay [13] shares this target. Conditions: at 1 µM.
Assay [14] concerns the target Protein kinase C alpha type (Homo sapiens) (UniProt P17252). Conditions: at 0.1 µM.
For assay [15] the target is unchanged. The conditions noted are these: at 1 µM.
The target of assay [16] is Protein kinase C beta type (Homo sapiens) (UniProt P05771). The conditions noted are these: at 0.1 µM.
Sequence of Protein kinase C beta type (Homo sapiens) (P05771 2-671 limits assumed): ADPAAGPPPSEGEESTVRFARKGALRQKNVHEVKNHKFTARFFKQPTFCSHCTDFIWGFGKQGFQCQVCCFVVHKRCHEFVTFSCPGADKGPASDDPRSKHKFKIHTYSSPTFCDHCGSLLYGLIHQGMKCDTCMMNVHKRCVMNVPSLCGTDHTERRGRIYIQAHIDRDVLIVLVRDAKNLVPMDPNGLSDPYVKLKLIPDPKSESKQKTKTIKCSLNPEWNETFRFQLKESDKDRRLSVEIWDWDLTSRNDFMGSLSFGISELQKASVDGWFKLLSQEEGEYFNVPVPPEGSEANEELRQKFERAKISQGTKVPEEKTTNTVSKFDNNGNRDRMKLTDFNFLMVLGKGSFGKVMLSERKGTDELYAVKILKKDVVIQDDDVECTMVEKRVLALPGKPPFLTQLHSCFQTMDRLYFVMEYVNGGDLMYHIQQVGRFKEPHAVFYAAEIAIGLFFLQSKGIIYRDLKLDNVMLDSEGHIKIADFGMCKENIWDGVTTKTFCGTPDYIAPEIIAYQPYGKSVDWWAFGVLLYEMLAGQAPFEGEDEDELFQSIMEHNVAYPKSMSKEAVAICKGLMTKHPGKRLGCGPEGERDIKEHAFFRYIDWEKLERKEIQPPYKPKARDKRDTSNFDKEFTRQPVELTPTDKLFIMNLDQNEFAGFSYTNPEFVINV
Assay [17] shares this target. Conditions: at 1 µM.
Assay [18] deals with Protein kinase C eta type (Homo sapiens) (UniProt P24723). Conditions: at 0.1 µM.
Assay [19] has the same target. Conditions: at 1 µM.
Assay [20] deals with Protein kinase C gamma type (Homo sapiens) (UniProt P05129). Conditions: at 0.1 µM.

SMILES strings stand for the structures.

What is called inhibition is the relative decrease from the control value, in per cent.

Sequence of Serine/threonine-protein kinase MRCK alpha (Homo sapiens) (Q5VT25 whole entry): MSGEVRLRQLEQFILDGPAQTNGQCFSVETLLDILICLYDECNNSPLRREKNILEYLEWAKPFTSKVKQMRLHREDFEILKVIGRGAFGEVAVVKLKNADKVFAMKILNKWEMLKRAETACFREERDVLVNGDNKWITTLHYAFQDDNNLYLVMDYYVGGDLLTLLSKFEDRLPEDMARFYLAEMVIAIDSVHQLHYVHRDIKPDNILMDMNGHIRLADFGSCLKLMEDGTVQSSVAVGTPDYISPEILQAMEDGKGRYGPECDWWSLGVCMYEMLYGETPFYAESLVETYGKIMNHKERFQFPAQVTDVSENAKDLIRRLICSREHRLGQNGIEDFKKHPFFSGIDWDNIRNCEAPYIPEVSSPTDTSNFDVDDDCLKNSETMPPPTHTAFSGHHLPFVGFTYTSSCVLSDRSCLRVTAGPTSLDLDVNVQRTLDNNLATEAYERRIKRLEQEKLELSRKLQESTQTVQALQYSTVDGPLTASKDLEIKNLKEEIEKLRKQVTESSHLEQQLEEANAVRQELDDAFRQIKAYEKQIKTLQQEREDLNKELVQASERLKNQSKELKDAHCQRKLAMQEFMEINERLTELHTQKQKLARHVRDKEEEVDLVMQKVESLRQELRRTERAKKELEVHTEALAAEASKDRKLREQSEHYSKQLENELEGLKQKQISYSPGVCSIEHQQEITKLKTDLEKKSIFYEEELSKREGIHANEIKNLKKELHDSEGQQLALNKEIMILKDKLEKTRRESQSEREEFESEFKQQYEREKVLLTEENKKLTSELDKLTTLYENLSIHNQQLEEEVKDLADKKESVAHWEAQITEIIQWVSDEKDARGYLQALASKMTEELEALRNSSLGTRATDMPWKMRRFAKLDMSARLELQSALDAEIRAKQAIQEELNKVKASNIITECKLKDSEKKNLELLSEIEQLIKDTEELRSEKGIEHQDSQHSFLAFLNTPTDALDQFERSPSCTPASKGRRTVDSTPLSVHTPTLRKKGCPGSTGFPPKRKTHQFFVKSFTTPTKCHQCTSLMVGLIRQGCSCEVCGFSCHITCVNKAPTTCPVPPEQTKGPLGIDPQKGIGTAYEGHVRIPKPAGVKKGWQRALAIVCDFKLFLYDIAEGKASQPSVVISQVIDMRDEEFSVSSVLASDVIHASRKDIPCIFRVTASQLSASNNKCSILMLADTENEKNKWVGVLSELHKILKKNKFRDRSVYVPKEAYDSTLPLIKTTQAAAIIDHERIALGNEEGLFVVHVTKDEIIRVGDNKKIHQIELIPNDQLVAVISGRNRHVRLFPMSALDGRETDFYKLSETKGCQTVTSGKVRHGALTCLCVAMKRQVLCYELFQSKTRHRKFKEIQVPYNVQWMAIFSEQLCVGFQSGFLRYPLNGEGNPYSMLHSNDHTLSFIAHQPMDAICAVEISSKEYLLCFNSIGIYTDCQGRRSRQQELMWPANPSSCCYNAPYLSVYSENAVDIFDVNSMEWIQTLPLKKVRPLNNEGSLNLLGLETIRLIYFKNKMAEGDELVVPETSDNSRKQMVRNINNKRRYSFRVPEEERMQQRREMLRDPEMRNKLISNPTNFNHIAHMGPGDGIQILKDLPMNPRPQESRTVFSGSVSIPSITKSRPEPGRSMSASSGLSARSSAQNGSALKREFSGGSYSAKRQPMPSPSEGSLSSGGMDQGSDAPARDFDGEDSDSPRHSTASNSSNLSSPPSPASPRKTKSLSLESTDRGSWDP

For the compound `Cc1cccc(Nc2ncc(-c3ccccc3)o2)c1`, the inhibition in assay [1] is 7.36%; in assay [2], 8.12%; in [3] it was 0.54%; in [4] it was 4.56%; in [5], 2.55%; in [6], 6.07%. Also, the inhibition in [7] was 1.23%; in assay [8] it was 8.07%; in assay [9], 1.43%; in assay [10], 3.89%; in [11] it was 1.5%; in assay [12] it was 12.6%. The inhibition in [13] turned out to be 13.8%; in assay [14], 0.24%; in assay [15], 3.41%; in [16] it was 3.52%; in assay [17] it was 5.79%; in assay [18], 2.87%. In addition, the values for the inhibition in assay [19] and in assay [20] were 0.87% and 3.99%, respectively.
Regarding `CNC(=O)c1cncc(/C=C/c2ccccc2Cl)c1`, the inhibition in assay [1] was 1.52%; in assay [2] it was 2.33%; in assay [3] it was -0.05%; in [4] it was 0.26%; in assay [5], 3.05%; in [6] it was 3.68%. In addition, the inhibition in assay [7] is 1.83%; in [8], 1.78%; in assay [9] it was 0.27%; in assay [10] it was 0.23%; in assay [11], -0.25%; in assay [12] it was 1.4%. Moreover, the inhibition in assay [13] is 3.17%; in assay [14], 0.42%; in assay [15] it was -0.07%; in assay [16], 2.7%; in [17], 5.12%; in assay [18], 1.33%. Besides, the inhibition in [19] is 2.39%; in assay [20], 3.03%.
`NC(=O)c1sc(-n2cnc3ccc(C(F)(F)F)cc32)cc1OCc1ccccc1Br`: the inhibition in assay [1] is -0.03%; in assay [2], 1.97%; in assay [3] it was 0.62%; in [4], 3.16%; in [5], 4.33%; in assay [6], 4.75%. In addition, the inhibition in [7] is 3.18%; in assay [8], 5.34%; in assay [9] it was 1.25%; in assay [10], 2.28%; in assay [11] it was 2.61%; in assay [12] it was 3.12%. The inhibition in assay [13] is 6.29%; in [14] it was 0.78%; in [15] it was 1.26%; in assay [16], -0.05%; in [17] it was 1.5%; in [18], -0.93%. The inhibition was 1.21% in [19] and -0.86% in assay [20].
Regarding `CCn1c(-c2nonc2N)nc2cnc(Oc3cccc(NC(=O)c4ccc(N(C)C)cc4)c3)cc21`, the inhibition amounted to 7.29% in [1]; 53.4% in assay [2]; 17% in [3]; 62.9% in [4]; 60.2% in assay [5]; 80.5% in assay [6]. In addition, the inhibition in assay [7] came out at 61.2%; in assay [8], 79%; in assay [9] it was 71.7%; in assay [10], 90.4%; in [11] it was 1.22%; in assay [12], 19.6%. For the same compound, the inhibition in assay [13] is 70.5%; in assay [14], 0.56%; in assay [15], 7.8%; in [16] it was 16.7%; in assay [17] it was 53.6%; in [18], 43.6%. The inhibition in assay [19] was 88%; in assay [20], 3.96%.
With `CCCN1CCC(c2ccc(Nc3nc(Nc4cc(F)ccc4C(N)=O)c4cc[nH]c4n3)c(OC)c2)CC1`, the inhibition in [1] was found to be 2.45%; in assay [2], 30.4%; in assay [3] it was 1.71%; in [4] it was 23.3%; in [5], 2.89%; in assay [6], 8.65%. Also, the inhibition came out at 2.82% in assay [7]; 12% in [8]; 2.27% in assay [9]; 7.03% in assay [10]; 0.96% in assay [11]; 2.33% in assay [12]. Besides, the inhibition in [13] came to 3.51%; in assay [14] it was 0.66%; in assay [15], 16.6%; in assay [16], 0.19%; in assay [17], 4.9%; in assay [18] it was 2.99%. Besides, the inhibition was determined as 9.93% in assay [19] and 3.12% in assay [20].
In the case of `CS(=O)(=O)CCNCc1coc(-c2ccc3ncnc(Nc4ccc(OCc5ccccc5)cc4)c3c2)c1`, the inhibition was found to be 2.17% in assay [1]; 0.57% in assay [2]; 0.72% in [3]; 1.14% in assay [4]; 1.49% in assay [5]; 1.55% in assay [6]. The inhibition was 2.52% in assay [7]; 3.49% in [8]; 0.79% in assay [9]; 3.34% in assay [10]; 6.29% in assay [11]; 1.59% in assay [12]. Also, the inhibition in [13] was 2.39%; in assay [14], 0.46%; in assay [15], 1.78%; in assay [16], 0.47%; in assay [17], -1%; in assay [18] it was 4.58%. In addition, the results for the inhibition in assay [19] and in assay [20] were 3.63% and -2.12%, respectively.
On to `COc1cc2ncn(-c3cc(OCc4ccccc4C(F)(F)F)c(C(=O)N(C)C)s3)c2cc1OC`, for which the inhibition in [1] is 0.01%; in assay [2] it was 0.75%; in assay [3], -1.11%; in [4] it was 1.24%; in assay [5] it was -0.57%; in assay [6], -0.4%. Moreover, the inhibition in assay [7] was 0.13%; in assay [8], 0.89%; in assay [9], -0.55%; in assay [10] it was -1.48%; in [11], 1.17%; in [12], 0.88%. The inhibition in [13] was 0.93%; in assay [14] it was -0.03%; in assay [15] it was 0.21%; in [16], 0.35%; in assay [17], -0.32%; in [18], 1.66%. Further, the inhibition in assay [19] was 0.73%; in assay [20] it was -1.33%.
